Data: PubChem BioAssay AID2384 (Southern Research Specialized Biocontainment Screening …, 2010)
About 1,100 (48%) of roughly 2,300 compounds were called active. How the calls were made is not given here. So high a share suggests a set chosen from earlier hits. The list shows a part of the results. Entries that show only a call come without a potency. Potency and affinity values are given separately.

Test: inhibitors in S. typhi counter-screen strain, dose response, counter-screen for PhoP regulon inhibitor project, fluorescence, 4 h (AID 2384)
Details: S. typhi GFP reporter counter-screen; series mostly up to 150 µM

| SMILES | inhibition |
| --- | --- |
| Cc1ccc(-c2[nH]ncc2/C=N/n2c(C)nc3ccccc3c2=O)cc1 | inactive |
| Cc1ccc(/C=N/n2c(C)nc3ccccc3c2=O)s1 | inactive |
| O=C(C[n+]1cc(-c2ccccc2)n2c1CCC2)c1cccs1 | inactive |
| CCOC(=O)Cc1csc(NC(=O)c2ccc(S(=O)(=O)N3CCCC3)cc2)n1 | inactive |
| O=C(/C=C/c1ccc(O)cc1)c1ccccc1 | inactive |
| COc1cccc(C2=NO[C@@H]3C(=O)N(Cc4ccccc4)C(=O)[C@H]23)c1OC | inactive |
| CCc1nnc(NS(=O)(=O)c2ccc(NC(=S)NC(=O)/C=C/c3ccc([N+](=O)[O-])cc3)cc2)s1 | inactive |
| Cc1cc2ncn(/N=C/c3ccc([N+](=O)[O-])o3)c2cc1C | inactive |
| Cc1ccc2[nH]c(C(=O)O)c(NC(=O)CN3CCN(c4cccc(C)c4C)CC3)c2c1 | inactive |
| Cc1ccc(C(C(=O)NCCc2ccccc2)N(C(=O)c2csnn2)C2CC2)o1 (centres undefined) | inactive |
| [O-][n+]1c2ccccc2cc2ccccc21 | inactive |
| Cc1ccc(S(=O)(=O)NCC(=O)OCN2C(=O)c3ccccc3C2=O)cc1 | inactive |
| CCCOc1ccc(N2C(=O)C3C(C(C)C)NC4(C(=O)c5ccccc5C4=O)C3C2=O)cc1 (centres undefined) | inactive |
| COc1ccc(-c2csc(N)n2)cc1F | inactive |
| Cc1nc2ccc(NC(=O)c3cccc(C(F)(F)F)c3)cc2o1 | inactive |
| CNC(=O)Nc1cccc(C(F)(F)F)c1 | inactive |
| O=C(CNC(=O)Cn1ccc2ccccc2c1=O)NCCCN1CCCCCC1 | inactive |
| Cc1cc(C)cc(NC(=O)C(Sc2nnc(C)c(=O)[nH]2)c2ccccc2)c1 (centres undefined) | inactive |
| CCCC1C(c2ccc(OC)cc2)C(C#N)(C#N)C2(C#N)CC1(N)NC2=O (centres undefined) | inactive |
| O=C(Nc1ccc(Br)cc1)N1CCCCC1 | inactive |
| CCNC(=S)N1CCN(CC)CC1 | inactive |
| O=C1NC(=S)S/C1=C1\Sc2ccccc2N1CCCS(=O)(=O)O | inactive |
| Cn1c(=O)c(=O)n(C)c2cc(S(=O)(=O)N3CCc4ccccc43)ccc21 | inactive |
| Cc1cc(Cl)ccc1OCCCC(=O)N1CCCc2ccccc21 | inactive |
| CN1Cc2ccccc2N(CC(=O)NCc2ccccc2)C1=O | inactive |

| SMILES | inhibition |
| --- | --- |
| Cc1cc(NC(=O)CSc2nnc(-c3cccnc3)n2N)no1 | inactive |
| O=C1N/C(=C/c2ccc(N3CCOCC3)cc2)C(=O)N1Cc1ccc(F)cc1 | inactive |
| O=C(O)CC/C(=C\c1ccccc1[N+](=O)[O-])c1nc2ccccc2s1 | inactive |
| O=C(OCc1nc2ccccc2s1)c1ccco1 | inactive |
| CCOc1ccc(NC(N)=O)cc1 | inactive |
| C/C(=N\Nc1ccc(C)c(Cl)c1)c1cccnc1 | inactive |
| CCOc1ccc(-c2nc(N)ncc2-c2ccccc2)c(O)c1 | inactive |
| CCOC(=O)c1ccc(NC(=O)C2CCC(CNc3c(N4CCOCC4)c(=O)c3=O)CC2)cc1 (centres undefined) | inactive |
| Cc1nnc(SCC(=O)N(C(C)C)C(C)C)[nH]c1=O | inactive |
| CCc1nc(SCC(=O)Nc2ccc(N(C)C)cc2)c2ccccc2n1 | inactive |
| O=C(NCCCNc1ccnc2cc(Cl)ccc12)c1ccccc1F | inactive |
| C#CCOC(=O)c1ccccc1C(=O)OCC#C | inactive |
| COc1ccc(NC(=O)Cn2cnc3c(cnn3C(C)(C)C)c2=O)cc1OC | inactive |
| Cc1nc2cc(C(=O)N3CCC4(CC3)OCCO4)ccc2n1-c1cccc(F)c1 | inactive |
| COC(=O)c1ccc(NC(=O)CO/N=C2\CCCc3nonc32)cc1 | inactive |
| CCOc1ccc(Cl)cc1/C=N/O | inactive |
| COc1ccccc1/C=C/C(=O)Nc1cccc(C(C)=O)c1 | inactive |
| COc1ccc2c(c1)CC1(CN2C)C(=O)NC(=O)N(CCc2ccccc2)C1=O (centres undefined) | inactive |
| CCOC(=O)c1nc2cc3n(c(CC(C)C)c-2c1C)CC(C)=C3C | inactive |
| COc1ccc2nc(NC(=O)C3CC(=O)N(c4ccccc4)C3)sc2c1 (centres undefined) | inactive |
| CCOc1ccc(N2CC(C(=O)OCC(=O)NCc3ccccc3)CC2=O)cc1 (centres undefined) | inactive |
| CCOC(=O)c1ccc(N2Cc3ccccc3C2=NC(=O)c2cccc([N+](=O)[O-])c2)cc1 | inactive |
| CC(C)Oc1ccc(N2CC(C(=O)Nc3ccccc3F)CC2=O)cc1 (centres undefined) | inactive |
| COc1ccc(Nc2c3c(nc4ccc(C)cc24)CCC3)cc1 | inactive |
| COc1cccc(-c2ccc(SCc3ccccn3)nn2)c1 | inactive |

| SMILES | inhibition |
| --- | --- |
| COc1ccccc1-c1nc(C(F)(F)F)c(OC)o1 | inactive |
| Cc1cc(C)cc(NC(=O)CSc2nnc(CNC(=O)c3cccs3)o2)c1 | inactive |
| Cc1ccc(CSc2nc3c(c(=O)[nH]2)CCC3)cc1 | inactive |
| COc1cc(CNCCCN2CCOCC2)c(Br)cc1OCC(=O)Nc1ccccc1C | inactive |
| Cc1ccc(C)c(OCC(=O)Nc2cccc(C(=O)O)c2)c1C | inactive |
| Fc1cccc(Cl)c1CSc1ccc(-c2ccco2)nn1 | inactive |
| Cc1cccc(CSCCNC(=O)COc2ccc(Cl)cc2)c1 | inactive |
| CCC(Oc1ccccc1)C(=O)Nc1nnc(S(=O)(=O)N2CCCCC2)s1 (centres undefined) | inactive |
| ON=C1/C(=N\O)CC2(C/C1=N/O)OCCO2 | inactive |
| CC(C)(C)c1ccc(OCCNC(=S)Nc2ccccc2)cc1 | inactive |
| O=C(NCCOc1ccccc1)c1ncn[nH]1 | inactive |
| O=C(O)COc1ccccc1/C=N/NC(=O)c1cccc(S(=O)(=O)N2CCOCC2)c1 | inactive |
| O=C(N/N=C/c1cccnc1)c1ccc([N+](=O)[O-])cc1Cl | inactive |
| Cc1noc(C)c1S(=O)(=O)N1CCC(Cc2ccccc2)CC1 | inactive |
| Cc1cccc(C(=O)NCCC(=O)Nc2ccc(F)c([N+](=O)[O-])c2)c1 | inactive |
| O=C(N/N=C/c1ccco1)c1cccc(NC(=O)c2cccc(Cl)c2)c1 | inactive |
| O=[N+]([O-])c1ccc2oc(C3CCCCC3)nc2c1 | inactive |
| CC(C)=CCN1CCN(Cc2nc(-c3ccccc3)cs2)CC1CCO (centres undefined) | inactive |
| CCO[C@H]1OC(C(=O)O)=C[C@@H](c2ccccc2)[C@@H]1CCCO | inactive |
| Cc1cccc2cc(C(c3nnnn3Cc3ccccc3)N3CCN(C)CC3)c(=O)[nH]c12 (centres undefined) | inactive |
| O=C(NC1=NCCS1)c1cccc2ccccc12 | inactive |
| O=C1CCCC2=C1C(c1ccncc1)Nc1ccccc1N2 (centres undefined) | inactive |
| Clc1ccc(Nc2nc(C3CC3)cs2)cc1 | inactive |
| CCn1nnnc1NCc1cccc(Cl)c1 | inactive |
